# IMPase Li inh – IMPase inhibition in cells with lithium potentiation; CHO-M1 cells, IP1 TR-FRET (IP-One), carbachol + lithium; Potency, µM (titrated, usually from 59.4 µM), without a hit: top-dose activity, negative = IMPase inhibition, usual class: inhibitors; 0.35% of 210,000 active; AID 1457;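 also: IP1 builds up when IMPase is blocked and the TR-FRET signal falls; potency is read from the fitted curve at half-maximal effect; plate controls were basal vehicle for no effect and high inhibitor control for full effect; nearly all actives have a fitted effect of over 50% in size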
#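 Lithium-sensitised IP1 accumulation assay; M1-expressing CHO cells treated 30 min at 37C with compound. Competitive antibody detection by time-resolved FRET followed a 10 min room-temperature lysis step.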
# NPSR antagonist – neuropeptide S receptor (human) antagonism, cAMP | Q6W5P4 | CHO-NPSR cells, cAMP TR-FRET, antagonist mode | Potency, µM (doses to about 38.3 µM), without a hit: at the highest dose activity change, negative = inhibition, actives largely listed as inhibitors | 1% of 220,000 active | AID 1461; also: potency is read from the fitted curve at half-maximal effect; nearly all actives have a fitted effect of over 50% in size
# HPGD inh – HPGD (human) dehydrogenase inhibition; P15428; Potency, µM, inactives show at the highest dose activity change, negative = inhibition, usual class: inhibitors; 4.3% of 150,000 active; purified HPGD, NADH fluorescence kinetic, PGE2 substrate; active = well fitted inhibition curve with a large enough effect, not every such curve was filed as active; inconclusive = small, poorly fitted or top-dose-only effect, or another doubt; inactive = no such curve, though single readings can be large or run the other way; also: potency is read from the fitted curve at half-maximal effect
# Target sequence (P15428 whole entry, looked up): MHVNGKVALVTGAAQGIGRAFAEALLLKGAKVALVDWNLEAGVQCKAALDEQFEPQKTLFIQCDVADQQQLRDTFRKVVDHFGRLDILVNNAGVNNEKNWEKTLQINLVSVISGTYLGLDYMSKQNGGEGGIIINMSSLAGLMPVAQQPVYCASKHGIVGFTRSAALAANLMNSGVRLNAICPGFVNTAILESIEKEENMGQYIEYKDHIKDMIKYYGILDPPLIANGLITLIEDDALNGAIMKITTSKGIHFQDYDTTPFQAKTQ
#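 NADH formation kinetics: reaction with 30 uM PGE2 and 1 mM NAD+ (final), 20 nM enzyme, Tris-HCl pH 8 with Tween 20, after 15 min compound preincubation at room temperature. Fluorescence change, last versus first of five reads.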
# IMPase cell inh – membrane-permeable compound that blocks inositol monophosphatase | inhibition (IP1 accumulation), % at 46.1 µM | 120,000 tested, under 10 active | CHO-M1 cells, IP1 accumulation, HTRF TR-FRET ratio | P97697; active = well fitted curve in the direction sought with a large enough effect in the signal ratio, not every such curve was filed as active; inconclusive = small, poorly fitted or top-dose-only effect, or a change in a side signal; inactive = no such curve, though single readings can be large or run the other way; the % refers to the signal ratio;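 also: cells stimulated with carbachol in lithium chloride buffer; plate controls were DMSO basal wells for no effect and reference inhibitor wells for full effect; higher means more IMPase inhibition seen as more IP1 and lower FRET ratio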
#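 Elevated IP1 in lysates lowers TR-FRET signal (665/620 ratio and 620 channel reported). Cells were CHO-M1, given carbachol (50 uM as added) plus 50mM LiCl, pH 7.4, 30 min, 37C; compounds titrated up to 46 uM; AC50 by Hill equation.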
# ALDH1A1 block – blocks purified human ALDH1A1 activity | P00352 | Purified ALDH1A1, NADH fluorescence, propionaldehyde substrate | Potency, µM (series often up to 75.3 µM), inactives show top-dose activity, negative = inhibition, usual class: inhibitors | 7.3% of 220,000 active | AID 1030; active = well fitted inhibition curve with a large enough effect, not every such curve was filed as active; inconclusive = small, poorly fitted or top-dose-only effect, or another doubt; inactive = no such curve, though single readings can be large or run the other way;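 also: potency is read from the fitted curve at half-maximal effect; plate controls were no enzyme wells and a reference inhibitor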
# Target sequence (P00352 whole entry, looked up): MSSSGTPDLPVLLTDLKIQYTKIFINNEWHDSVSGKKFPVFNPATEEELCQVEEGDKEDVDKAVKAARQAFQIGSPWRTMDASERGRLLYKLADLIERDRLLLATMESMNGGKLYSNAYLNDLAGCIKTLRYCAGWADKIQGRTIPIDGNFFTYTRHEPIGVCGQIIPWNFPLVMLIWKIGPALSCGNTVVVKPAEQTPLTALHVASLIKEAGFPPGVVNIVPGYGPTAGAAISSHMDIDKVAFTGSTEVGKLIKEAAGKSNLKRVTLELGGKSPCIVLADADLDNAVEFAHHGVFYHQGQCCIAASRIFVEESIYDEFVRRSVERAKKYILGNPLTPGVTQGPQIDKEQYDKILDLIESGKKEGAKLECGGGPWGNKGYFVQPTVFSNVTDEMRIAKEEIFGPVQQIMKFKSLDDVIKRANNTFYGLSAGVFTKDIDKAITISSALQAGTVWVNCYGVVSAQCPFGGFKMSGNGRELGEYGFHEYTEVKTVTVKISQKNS
# ALOX12 inhib – 12-hLO (ALOX12) enzyme inhibition; purified 12-hLO, xylenol orange hydroperoxide absorbance; 0.12% of 150,000 active; Potency, µM (highest dose often 57.1 µM), for the others: at the highest dose activity change, negative = inhibition, usual class: inhibitors; also: potency is read from the fitted curve at half-maximal effect; nearly all actives have a fitted effect of over 55% in size
#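 Hydroperoxide output read as Fe(III)-xylenol orange absorbance, 573-to-405 nm ratio, after 30 min reaction with 40 uM arachidonic acid. Enzyme: 150 nM purified human 12hLO, 15 min compound preincubation; 25 mM Hepes pH 7.0, room temperature.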
# Numbers without * were called inactive; u = inconclusive; x = no result shown; ! = not active in a repeat; [ ] = remark or other dose. Rows were chosen to be rich in hits. Some 8.9% of all compounds tested hit in one or more screens of this group. Unless noted, calls follow the shape of the dose curve; as a rule, active = well fitted curve in the direction sought with a large enough effect; inconclusive = small, poorly fitted or top-dose-only effect, or another doubt; inactive = no such curve, though single readings can be large; an effect the other way counts as inactive or inconclusive. Unless noted, % is scaled to controls: 0 for no effect and ±100 for the full control effect.
SMILES,IMPase Li inh,NPSR antagonist,HPGD inh,IMPase cell inh,ALDH1A1 block,ALOX12 inhib
N#Cc1c(-c2ccccc2Cl)cc(-c2ccccc2)nc1Br,7.9%,-48.4%,25.1µM*,x,-1.2%,-2.8%
CC1Cn2c(CCc3ccccc3)nnc2S1 (centres undefined),21.5%[38.3 µM],3.8%[46.1 µM],28.2µM*,0.9,u,8.3%
CCCCC(=O)NC(c1cccs1)c1cc(Cl)c2cccnc2c1O (centres undefined),5.3%,25.1%,x,x,7.08µM*,x
CCCc1cc(NC(=O)CCl)n(-c2ccccc2)n1,0.8%,-3.4%,x,x,0.891µM*,x
Cc1nn(-c2cccc(Cl)c2)c2c1C(c1ccncc1)C(C#N)=C(N)O2 (centres undefined),25.4%[38.3 µM],u,-12.5%,9.5,10µM*,-13.9%
N#CCCn1c(=O)c(-c2ccc(F)cc2)nc2cnc(Oc3cccc(Cl)c3)nc21,8.91µM*,x,-18.1%,x,u,5.9%
Cc1oc(-c2ccccc2)cc1C(=O)NCc1ccncc1,x,-13.2%,x,x,x,x
COc1ccc(NC(=S)NNS(=O)(=O)c2ccc3ccccc3c2)c(OC)c1,-4.0%,0.1%,x,x,22.4µM*,x
COc1ccc(NC(=S)NC(C)Cc2cccs2)cc1 (centres undefined),6.2%,-33.4%,x,x,u,x
CC1(C)CC(=O)C2=C(C1)NC(=O)CC2c1ccccc1F (centres undefined),0.3%[38.3 µM],-4.4%[46.1 µM],-11.2%,u,-3.4%,-1.4%
COc1ccc(S(=O)(=O)N2CCC(N3CCN(Cc4ccccc4)CC3)CC2)cc1,19.9%,-20.5%,x,x,u,x
CCN(CC)S(=O)(=O)c1ccc(OC)c(NC(=S)Nc2cccc(C)c2C)c1,3.3%,6.4%,1.1%,x,25.1µM*,1.1%
CCOCC(=O)N1CCCC(C(=O)OCC)C1 (centres undefined),-8.6%[38.3 µM],10.9%[46.1 µM],-1.9%,-2.6,3.55µM*,1.5%
Cc1ccc(-n2nnnc2-c2ccccc2)cc1,-2.0%,-8.6%,x,x,-1.4%,x
CC1(C)Cc2ccccc2C(=C(C#N)C#N)N1,3.3%,15.6%,-3.7%,x,-8.9%,0.5%
COc1ccc(CN2CCC(N(CCc3ccccc3)Cc3ccccc3)CC2)c(OC)c1,13.5%,7.94µM*,x,x,u,x
CN(Cc1nc(-c2ccccn2)no1)S(=O)(=O)c1ccc(Cl)cc1,4.3%[38.3 µM],5.1%[46.1 µM],25.1µM*,-0.1,u,-3.3%
COC(=O)c1cccc(C23CC4(C2)[C@H](CN(C)[C@@H]4c2ccccc2)C3c2ccc(C(F)(F)F)cc2)c1 (some centres undefined),2.2%,-29.5%,-9.7%,x,3.5%,-2.1%
CC(=O)Nc1ccc(NC(=O)CSc2nnnn2-c2ccc3c(c2)OCCO3)cc1,-7.9%,18.0%,x,x,-0.5%,x
COc1ccc(-c2nc3cnc(N(C)C)nc3n(Cc3ccc(F)cc3)c2=O)cc1,-10.8%,x,x,x,u,x
COC(=O)C1C(=O)C2=C(CC1C)NC(C)=C(C(=O)OC1CCCC1)C2c1ccc(N(C)C)cc1 (centres undefined),6.0%[38.3 µM],u,-18.7%,-1.8,u,-6.7%
Cc1ccccc1C(=O)NNC(=S)NC(=O)c1cccnc1,-1.9%,0.4%,-10.9%,x,25.1µM*,-0.1%
O=C1/C(=C/c2cccnc2)SC(=S)N1c1ccccc1,9.8%,17.4%,-9.1%,1.2,u,1.5%
O=C(NCCCN1CCOCC1)c1ccc(CNS(=O)(=O)c2ccc(Br)cc2)cc1,24.4%,3.1%,-9.6%,x,22.4µM*,-1.3%
N#CCCn1c(=O)c(-c2cccc(C#N)c2)nc2cnc(Oc3cccc(Cl)c3)nc21,11.1%,x,x,x,u,x
SMILES,IMPase Li inh,NPSR antagonist,HPGD inh,IMPase cell inh,ALDH1A1 block,ALOX12 inhib
O=C1CC(C(=O)N2CCN(c3ccc(F)cc3)CC2)CN1CCc1ccccc1 (centres undefined),1.5%[38.3 µM],5.4%[46.1 µM],-7.3%,-0.5,-11.3%,11.4%
COc1cccc(CNc2ccc(N3CCCCC3)cc2)c1OC,59.9%[38.3 µM],u,-13.5%,4.1,3.98µM*,-21.8%
CCOC(=O)N1CCC(=NNc2ncc(C(F)(F)F)cc2Cl)CC1,11.1%,4.5%,x,x,u,x
CCOC(=O)c1sc(/N=C/N(C)C)c(C(=O)OCC)c1C,7.2%[38.3 µM],-12.4%[46.1 µM],-12.3%,1.6,0.8%,-0.7%
COc1ccc(C(=O)NCCC2=CCCCC2)cc1,1.9%,5.8%,-23.9%,x,-1.7%,-1.8%
Fc1ccc(/C=C\c2nccc3c2[nH]c2ccccc23)cc1,5.2%,-55.4%,x,x,u,x
O=C(Cc1ccc(Cl)cc1)NNC1CC(=O)N(c2ccc3ccccc3c2)C1=O (centres undefined),x,-6.1%,x,x,x,x
Cc1ccnc(SCCn2c(N3CCCCC3)nc3c2c(=O)n(C)c(=O)n3C)n1,-14.3%[38.3 µM],-7.1%[46.1 µM],-13.4%,14.5,-9.7%,-2.9%
COc1ccc(CC(NC(C)=O)C(=O)NC2CCN(c3nnnn3-c3ccccc3)CC2)cc1 (centres undefined),6.6%[38.3 µM],11.0%[7.67 µM],-8.3%,3.5,2.51µM*,-3.4%
O=C(NCc1ccco1)c1csc2c1CCCCC2,43.4%[38.3 µM],11.2%[46.1 µM],6.31µM*,1.6,u,10.0%
Cc1ccc2cc(CN(Cc3ccc4c(c3)OCO4)Cc3nnnn3Cc3ccco3)c(=O)[nH]c2c1,10.9%[38.3 µM],-23.6%[46.1 µM],-27.7%,0.8,14.1µM*,-22.1%
CCOC(=O)C1CCCN(C(=O)Cc2ccc(C)cc2)C1 (centres undefined),32.3%[38.3 µM],-5.2%[46.1 µM],-5.9%,-9.5,-1.8%,0.6%
CCOc1cc(CNc2ccc(N3CCCC3)cc2)cc(Cl)c1OC,17.8%,-15.0%,-13.0%,x,31.6µM*,-8.6%
CCOC(=O)C1(Cc2ccc(OC)cc2)CCN(C(=O)CN2CCN(CC)CC2)CC1,6.5%,-17.1%,x,x,25.1µM*,x
O=C(O)c1cc(NS(=O)(=O)c2ccc(N3CCOCC3)c([N+](=O)[O-])c2)cc(C(=O)O)c1,-4.4%,-4.5%[46.1 µM],-2.5%,0.2,7.2%,-0.9%
CCc1cc2c(=O)c(-c3cnn(-c4ccccc4)c3)c(C)oc2cc1OCC(=O)Nc1ccc(F)c(F)c1,-6.9%,7.94µM*,-14.1%,x,17.8%,-2.6%
Cc1ccccc1NCc1ccc(O)c2ncccc12,4.4%,-14.7%[46.1 µM],-2.0%,13.3,3.98µM*,u
NC(=O)c1ccsc1NC(=O)c1ccc(S(=O)(=O)N2CCCC2)cc1,5.9%,2µM*,x,x,u,x
Cc1cccc(NCc2ccc(O)c3ncccc23)c1,12.8%,-17.4%,x,x,2.82µM*,x
Cc1ccc(C(C)NC(=O)C2CCCO2)cc1C (centres undefined),10.8%,6.5%[46.1 µM],15.8µM*,-9.7,-3.3%,1.6%
O=C(/C=C/c1ccccc1[N+](=O)[O-])OCC(=O)c1ccccc1,-0.9%,-12.7%,x,x,u,x

# Screening results deposited in PubChem BioAssay by National Center for Advancing Translational Sciences (NCATS).
